Assay [1] has as its system Human papillomavirus type 1a protein E7 (residues 44-93). In words: small molecules binding HPV E7 44-93 – biochemical, small-molecule microarray, residues 44-93, 635 nm fluorescence, primary screen (AID 1108).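 Note: E7 fragment applied at 1 µg/mL in TBST for 1 h at 4 C; score combines spot fluorescence with its signal to noise ratio.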 To be noted: fluorescence 635 nm, higher = more signal.
Assay [2] can be described thus: hepatitis C replication reporter changes, two-sided – Huh7 cells, luciferase reporter, HCV replication inhibitor project, primary screen (AID 1109).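 Note: huh7 hepatoma cells harbouring a luciferase neomycin HCV replicon reporter; luciferase luminescence as measure of HCV replicon replication; test concentration not given here.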 As to conditions: Huh7 HCV replicon luciferase reporter, 48 h; higher = more signal.
The target in assay [3] is Left-right determination factor 2 (Homo sapiens) (UniProt O00292). In words: small molecules binding LEFTY2 protein – biochemical, small-molecule microarray, 635 nm fluorescence scan, primary screen (AID 1110). As to conditions: higher = more signal.
Left-right determination factor 2 (Homo sapiens), sequence (O00292 whole entry, looked up): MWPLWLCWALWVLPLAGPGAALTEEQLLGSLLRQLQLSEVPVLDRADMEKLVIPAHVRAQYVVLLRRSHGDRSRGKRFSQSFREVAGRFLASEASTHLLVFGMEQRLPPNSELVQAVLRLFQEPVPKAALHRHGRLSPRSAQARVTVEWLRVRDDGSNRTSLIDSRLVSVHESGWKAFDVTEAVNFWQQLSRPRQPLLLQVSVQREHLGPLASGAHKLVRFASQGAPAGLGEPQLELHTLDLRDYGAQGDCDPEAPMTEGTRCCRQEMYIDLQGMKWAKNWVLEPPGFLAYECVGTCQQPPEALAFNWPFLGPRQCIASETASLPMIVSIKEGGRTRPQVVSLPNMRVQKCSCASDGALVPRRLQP
Assay [4] has as its target Calmodulin-1 (Homo sapiens) (UniProt P0DP23). The experiment in a line: small molecules binding calmodulin-1 with EGTA – biochemical, small-molecule microarray, Cy5-labelled CALM1, profiling panel (AID 1111).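 Note: labelled calmodulin applied in Tris saline Tween buffer holding calcium plus EGTA and DTT.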 To be noted: Cy5-CALM1 binding fluorescence, higher = more signal.
Assay [5] has the same target. The experiment in a line: small molecules binding Ca-loaded calmodulin-1 – biochemical, small-molecule microarray, Cy5-labelled CALM1, plus calcium, artefact control for SMM control-protein annotation, profiling panel (AID 1112).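 Note: score merges spot fluorescence with signal to noise from triplicate slides.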 To be noted: Cy5-CALM1 binding fluorescence, higher = more signal.
Assay [6] can be described thus: probe aWnt5a binding to arrayed compounds – biochemical, biotinylated probe, 635/667 nm fluorescence, primary screen (AID 1113).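 Note: score merges 667 nm fluorescence intensity with signal-to-noise per printed feature.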 To be noted: small-molecule microarray, higher = more signal.
A short description of assay [7]: probe aShh binding to arrayed compounds – biochemical, biotinylated probe, 635/667 nm fluorescence, primary screen (AID 1114).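 Note: probe is biotin-labelled aShh protein from a stem cell growth factor screen; measures binding of labelled protein to compounds printed on the slide; score merges feature fluorescence at 667 nm with signal-to-noise.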 As to conditions: small-molecule microarray, higher = more signal.
Assay [8] can be described thus: probe aNog binding to arrayed compounds – biochemical, biotinylated probe, 635/667 nm fluorescence, primary screen (AID 1115).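 Note: probe is biotinylated aNog protein used at 0.15 µg/mL for 1 h at 4 C; z-score combines 667 nm fluorescence of each spot with its signal to noise.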 To be noted: small-molecule microarray, higher = more signal.
Assay [9] has as its target Torsin-1A-interacting protein 1 (Homo sapiens) (UniProt Q5JTV8). In words: compound microarray binding of lysate hLAP1 – cell lysate, small-molecule microarray, COS7 lysate, 635/667 nm fluorescence, primary screen (AID 1116). To be noted: 635 nm fluorescence, higher = more signal.
The target in assay [10] is Alpha-bungarotoxin (Bungarus multicinctus) (UniProt P60615). The experiment in a line: compounds binding labelled alpha-BTX control protein – biochemical, small-molecule microarray, Alexa647 label, 635/667 nm fluorescence, artefact control for SMM control protein annotation, profiling panel (AID 1117). As to conditions: alpha-BTX-A647 binding fluorescence, higher = more signal.
Alpha-bungarotoxin (Bungarus multicinctus), sequence (P60615 whole entry, looked up): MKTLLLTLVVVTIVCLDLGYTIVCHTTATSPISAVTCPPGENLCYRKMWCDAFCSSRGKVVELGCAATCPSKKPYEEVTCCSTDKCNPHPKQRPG

Another assay deals with Albumin (Bos taurus) (UniProt P02769). The experiment in a line: compounds binding labelled BSA control protein – biochemical, small-molecule microarray, Alexa647 label, 635/667 nm fluorescence, artefact control for SMM control protein annotation, profiling panel (AID 1118).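 Note: score merges 667 nm emission intensity and signal-to-noise per printed compound spot.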 As to conditions: BSA-A647 binding, fluorescence 635 nm, higher = more signal.
Albumin (Bos taurus), sequence (P02769 whole entry, looked up): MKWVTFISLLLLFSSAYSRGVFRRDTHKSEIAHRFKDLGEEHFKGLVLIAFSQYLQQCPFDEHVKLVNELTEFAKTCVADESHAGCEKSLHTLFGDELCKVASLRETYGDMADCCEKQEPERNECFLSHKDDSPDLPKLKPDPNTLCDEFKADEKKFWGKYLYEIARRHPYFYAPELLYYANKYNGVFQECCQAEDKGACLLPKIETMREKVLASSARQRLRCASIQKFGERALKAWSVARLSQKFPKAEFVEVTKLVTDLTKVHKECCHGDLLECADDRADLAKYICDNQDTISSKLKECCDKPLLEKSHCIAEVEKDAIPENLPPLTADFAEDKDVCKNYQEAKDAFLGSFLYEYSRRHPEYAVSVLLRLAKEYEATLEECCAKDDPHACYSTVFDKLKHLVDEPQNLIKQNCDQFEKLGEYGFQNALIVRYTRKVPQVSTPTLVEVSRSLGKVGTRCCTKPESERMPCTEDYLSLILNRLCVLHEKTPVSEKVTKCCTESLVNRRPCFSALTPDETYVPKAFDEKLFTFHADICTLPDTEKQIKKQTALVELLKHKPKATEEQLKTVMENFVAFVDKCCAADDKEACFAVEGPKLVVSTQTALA
The nature of assay [11]: probe aXIP binding to arrayed compounds – biochemical, NeuroSMM set, 635/667 nm fluorescence, primary screen (AID 1119).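 Note: probe is the protein aXip251-270 applied at 1 µg/mL to compound-printed slides; binding of probe to printed compounds measured as 667 nm fluorescence plus signal to noise.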 To be noted: small-molecule microarray, higher = more signal, called active from +8 up or from −8 down.
Assay [12] in a line: probe aNOTCH3 binding on compound microarray – biochemical, small-molecule microarray, 635/667 nm fluorescence, primary screen (AID 1120).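 Note: probe is a biotin-tagged antibody raised against NOTCH3 rather than NOTCH3 protein; score merges spot fluorescence near 667 nm with spot signal to noise.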 As to conditions: higher = more signal.
A short description of assay [13]: probe aNOTCH2 binding on compound microarray – biochemical, small-molecule microarray, 635/667 nm fluorescence, primary screen (AID 1121).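 Note: score merges feature fluorescence read at 667 nm with its signal to noise.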 As to conditions: higher = more signal.
Assay [14] has as its target Carbonic anhydrase 2 (Homo sapiens) (UniProt P00918). In words: compounds binding carbonic anhydrase 2 – biochemical, small-molecule microarray, Alexa647-labelled CAII, profiling panel (AID 1122). To be noted: CAII-A647 binding fluorescence, higher = more signal.
Assay [15] can be described thus: COS7 lysate on small-molecule microarray, probe aHis, 635 nm (AID 1123).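 Note: z-score combines 667nm fluorescence intensity with signal-to-noise per printed compound spot.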 As to conditions: COS7 cell lysate, fluorescence, higher = more signal.
A short description of assay [16]: probe aLAP1 signal on lysate-treated microarray – cell lysate, small-molecule microarray, COS7 lysate, primary screen (AID 1124).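 Note: lysate comes from COS7 cells expressing LAP1 and is applied at 0.3 µg/mL; score merges spot fluorescence near 667 nm with signal-to-noise over triplicate slides.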 To be noted: probe aLAP1, fluorescence, higher = more signal.
The next assay relates to Sam68 (KHDRBS1). The experiment in a line: compounds binding KHDRBS1 protein – biochemical, small-molecule microarray, 635 nm fluorescence, primary screen (AID 1125).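 Note: score merges 667 nm channel intensity with signal to noise over triplicate slides.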 To be noted: higher = more signal.
In assay [17] the test system is Chordin-like protein 2 (CHRDL2). The experiment in a line: compounds binding chordin-like 2 – biochemical, small-molecule microarray, 635 nm fluorescence, primary screen (AID 1126).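 Note: printed compound slides probed with Chrdl2 protein at 4 µg/mL for 1 h at 4 C; score merges 667 nm emission intensity with signal to noise over three replicate slides.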 To be noted: fluorescence 635 nm, higher = more signal.
Assay [18] concerns the target Concanavalin-A (Canavalia ensiformis) (UniProt P02866). In words: compounds binding concanavalin A lectin – biochemical, small-molecule microarray, Alexa647 label, 635 nm, artefact control for SMM control protein annotation, primary screen (AID 1127).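 Note: z combines 667 nm emission intensity with signal-to-noise across three replicate slides.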 To be noted: ConA-A647 binding fluorescence, higher = more signal.

Active and inactive are the calls of the source.

Concanavalin-A (Canavalia ensiformis), sequence (P02866 whole entry, looked up): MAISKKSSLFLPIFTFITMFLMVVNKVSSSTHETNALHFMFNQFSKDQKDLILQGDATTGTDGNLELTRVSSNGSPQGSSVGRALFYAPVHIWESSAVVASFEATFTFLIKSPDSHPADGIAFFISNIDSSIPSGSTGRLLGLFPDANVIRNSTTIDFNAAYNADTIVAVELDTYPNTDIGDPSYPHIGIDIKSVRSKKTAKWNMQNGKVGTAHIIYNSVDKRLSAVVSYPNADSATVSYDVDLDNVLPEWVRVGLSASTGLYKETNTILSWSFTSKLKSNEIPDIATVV
Torsin-1A-interacting protein 1 (Homo sapiens), sequence (Q5JTV8 whole entry, looked up): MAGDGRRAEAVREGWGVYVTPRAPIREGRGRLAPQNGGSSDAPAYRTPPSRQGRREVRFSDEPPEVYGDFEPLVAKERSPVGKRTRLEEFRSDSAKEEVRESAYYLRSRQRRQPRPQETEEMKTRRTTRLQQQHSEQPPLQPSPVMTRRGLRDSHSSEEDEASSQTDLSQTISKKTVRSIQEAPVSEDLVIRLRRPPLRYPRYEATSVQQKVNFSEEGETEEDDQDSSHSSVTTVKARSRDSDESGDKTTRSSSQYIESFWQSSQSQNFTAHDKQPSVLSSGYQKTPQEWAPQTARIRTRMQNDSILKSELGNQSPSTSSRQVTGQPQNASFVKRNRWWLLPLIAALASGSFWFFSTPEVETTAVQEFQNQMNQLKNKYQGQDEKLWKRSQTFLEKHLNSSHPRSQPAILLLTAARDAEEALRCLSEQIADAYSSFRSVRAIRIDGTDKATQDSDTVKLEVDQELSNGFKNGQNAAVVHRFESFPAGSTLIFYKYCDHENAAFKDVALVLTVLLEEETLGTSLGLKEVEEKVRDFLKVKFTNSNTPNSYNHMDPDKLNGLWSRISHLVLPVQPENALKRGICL

For `COc1ccc(C(O)C2C=CC3C(=O)N(c4ccccc4)C(=O)C3N2Nc2ccc([N+](=O)[O-])cc2)cc1OCc1ccccc1` (stereo not given), the composite z-score came to 0.664 in [1]; 0.0921 in [3]; 0.804 in assay [4]; 0.584 in [5]; 1 in assay [6]; 0.504 in assay [7]. Further, the composite z-score in [8] was 2.27; in [9], 0.979; in assay [10], 1.27; with Albumin (Bos taurus), 0.927; in assay [12], 1.33; in assay [13], 0.708. The composite z-score was determined as 0.591 in [14]; 1.53 in [15]; 1.22 in assay [16]; 1.16 with Sam68 (KHDRBS1); 0.471 in assay [17]; 1.14 in assay [18]. In addition, in assay [2], the z-score worked out at 0.872. Also, the composite Z-score in assay [11] is -0.114 (inactive).
For the molecule `COCCOC(=O)N1C(=O)[C@@]2(c3cc(C#CC4(O)CCCCCC4)ccc31)[C@H](C(=O)N1CCCCCCC1)[C@H]1C(=O)O[C@H](c3ccccc3)[C@H](c3ccccc3)N1[C@@H]2c1ccccc1OCCO`, the composite z-score in assay [1] was 1.42; in assay [3] it was 0.487; in assay [4], 1.79; in [5], 1.22; in assay [6], 0.265; in [7], 0.906. Also, the composite z-score was determined as 2.36 in assay [8]; 1.62 in assay [9]; 1.49 in assay [10]; 0.155 in the assay with Albumin (Bos taurus); 0.922 in [12]; 0.191 in assay [13]. In addition, the composite z-score in assay [14] was 0.452; in [15], 2.83; in assay [16], 0.542; in the assay on Sam68 (KHDRBS1), 1.33; in assay [17] it was 1.09; in assay [18], 0.827. In [2], this molecule gave a z-score of -1.61. Besides, the composite Z-score in assay [11] was 0.176 (inactive).
As to `CN(C)C(=O)[C@]1(CCC(=O)OC(C)(C)C)N=C(c2ccc(OCCCO)cc2)O[C@@H]1c1ccccc1N=[N+]=[N-]`, the composite z-score in assay [1] is 1.54; in [3] it was -0.12; in assay [4] it was 1.22; in [5], 0.463; in assay [6] it was 0.173; in assay [7], 0.14. Moreover, the composite z-score was 1.02 in assay [8]; 2.07 in assay [9]; 1.36 in assay [10]; 0.934 in the assay with Albumin (Bos taurus); 0.374 in [12]; -0.0985 in assay [13]. For the same molecule, the composite z-score was 0.719 in assay [14]; 3.15 in assay [15]; 0.964 in assay [16]; 1.31 in the assay on Sam68 (KHDRBS1); -0.516 in [17]; 0.858 in [18]. This molecule came in with a z-score in assay [2] of 0.929. Moreover, the composite Z-score in assay [11] is 0.155 (inactive).
Regarding `[N-]=[N+]=NCc1ccccc1[C@H]1OC(c2ccc(OCCCO)cc2)=N[C@@]1(CCS(=O)(=O)c1ccccc1)C(=O)N1CCOCC1`, the composite z-score in assay [1] came out at 1.44; in [3], 0.402; in [4], 2.58; in [5], 0.786; in assay [6] it was 0.242; in [7] it was 0.356. Besides, the composite z-score in assay [8] came out at 2.25; in [9], 3.34; in assay [10], 2.59; in the assay with Albumin (Bos taurus), 1.05; in assay [12], 0.515; in [13] it was 0.268. Moreover, the composite z-score in assay [14] was 0.819; in assay [15], 3.05; in assay [16], 0.362; in the assay on Sam68 (KHDRBS1), 1.3; in assay [17] it was -0.584; in assay [18], 1.11. Further, the z-score in [2] was -1.27. In addition, in [11], the composite Z-score is 1.09 (inactive).
As to `COc1ccccc1CN1C(=O)c2ccccc2[C@@H](C(=O)NCCN2CCOCC2)[C@@H]1c1ccc(CO)cc1`, the composite z-score in assay [1] is 0.623; in assay [3], -0.725; in [4], -0.652; in [5], 0.0041; in assay [6] it was -0.185; in assay [7] it was 0.123. The composite z-score in assay [8] is -0.232; in assay [9] it was 1.01; in [10] it was -0.737; with Albumin (Bos taurus) it was 0.305; in [12] it was -0.0824; in assay [13], -0.0548. The composite z-score in [14] was 0.769; in [15] it was 1.29; in assay [16], 1.08; in the assay with Sam68 (KHDRBS1), 0.287; in [17] it was -0.159; in assay [18], -0.15. For the same molecule, the z-score in assay [2] is -1.64. Also, the composite Z-score in [11] is -0.275 (inactive).
Regarding `COc1ccc(C#Cc2ccc3c(c2)[C@]2(C(=O)N3)[C@H](C(=O)NC[C@H](O)c3ccccc3)[C@H]3C(=O)O[C@H](c4ccccc4)[C@H](c4ccccc4)N3[C@@H]2c2ccc(OCCO)cc2)cc1`, the composite z-score was 1.43 in assay [1]; 0.965 in [3]; 0.841 in [4]; -0.203 in [5]; 0.0037 in assay [6]; 0.327 in assay [7]. For the same molecule, the composite z-score is -0.611 in assay [8]; 0.952 in assay [9]; 1.76 in [10]; 0.265 with Albumin (Bos taurus); 0.196 in assay [12]; -0.125 in assay [13]. Further, the composite z-score in assay [14] amounted to 0.357; in assay [15], 1.97; in assay [16] it was 0.635; in the assay on Sam68 (KHDRBS1), 1.33; in assay [17] it was 0.473; in [18], 1.17. The molecule further had a z-score in assay [2] of -2.13. Further, in assay [11], the composite Z-score was 0.53 (inactive).
`CN(C)C(=O)[C@@]1(CCC(=O)OC(C)(C)C)N=C(c2ccc(OCCCO)cc2)O[C@H]1c1ccccc1`: the composite z-score in assay [1] is 1.49; in [3], -0.964; in assay [4] it was 1.03; in [5], 1; in assay [6] it was 0.0733; in assay [7] it was 0.357. In addition, the composite z-score is 0.546 in assay [8]; 1.41 in assay [9]; 0.575 in assay [10]; 0.955 with Albumin (Bos taurus); 0.519 in [12]; -0.0125 in [13]. Further, the composite z-score in [14] is 0.842; in [15], 3.16; in assay [16], 0.55; with Sam68 (KHDRBS1) it was 0.926; in assay [17], -0.719; in [18] it was 0.683. This molecule came in with a z-score in assay [2] of -1.01. Further, the composite Z-score in assay [11] is 0.58 (inactive).
For `CC(=O)NCCCC[C@@H]1NC(=O)[C@@H]2C[C@H](C(=O)NCCCCCCNC(=O)CS)[C@H](c3ccc(O)cc3)N2C1=O`, the composite z-score in assay [1] was 1.07; in [3], -0.746; in [4], 0.725; in assay [5] it was 0.31; in [6], -0.211; in assay [7], -0.0643. In addition, the composite z-score is -0.158 in [8]; 1.15 in [9]; 1.36 in assay [10]; -0.0424 with Albumin (Bos taurus); -0.256 in assay [12]; -0.129 in assay [13]. Also, the composite z-score in assay [14] was 0.597; in assay [15], 0.846; in assay [16], 0.386; in the assay on Sam68 (KHDRBS1), 0.464; in [17] it was -0.573; in assay [18] it was 0.647. This molecule yielded a z-score in assay [2] of 0.391. Besides, the composite Z-score in [11] is -0.202 (inactive).

Source of the values: PubChem BioAssay.
